Source: PubChem BioAssay (National Center for Advancing Translational Sciences (NCATS))
A selection: hits, their analogues and other compounds. The true share with any hit is near 11%.
AMA1-RON2 inh = qHTS for Inhibitors of AMA1-RON; Towards Development of Antimalarial Drug Lead: Primary Screen | Plasmodium falciparum AMA1 (3D7) - RON2 peptide interaction | AlphaScreen AMA1-biotinylated RON2 peptide binding | Potency, µM (highest dose often 58.2 µM), inactives show at the top dose activity change, negative = inhibition, most hits filed as inhibitors | actives 0.2% (n = 360,000) | AID 720542, 2013;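 also: 0% = vehicle wells and -100% = peptide control; nearly all actives have a fitted effect of over 45% in size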
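AMA1 (3D7) with his tag at 25 nM final met compounds first, then biotinylated RON2 peptide at 25 nM; detection used donor plus acceptor beads, 10 µg/mL apiece, read by AlphaScreen after 30 min at room temperature.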
Pf growth 96h = Primary qHTS for delayed death inhibitors of the malarial parasite plastid, 96 hour incubation; P. falciparum luciferase reporter growth, 96 h; Potency, µM (top dose mostly 28.7 µM), inactives show top-dose activity change, negative = inhibition, hits mostly inhibitors; actives 6.9% (n = 320,000)
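Readout is luminescence from an integrated firefly luciferase in P. falciparum. Red cells, 2% hematocrit and 0.05% parasitemia final, were cultured with compound through two parasite generations (96 hours) at 37 C, 5% CO2.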
HCV inhibitor = qHTS Assay for Inhibitors of Hepatitis C Virus (HCV); Huh7.5.1 HCVcc-Cre infection, luciferase reporter, 44 h; Potency, µM (doses to about 41.8 µM), without a hit: at the top dose activity change, negative = inhibition, usual class: inhibitors; actives 3.4% (n = 340,000)
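After 44 h co-culture of compound, cells and HCVcc-Cre (~0.5 moi), substrate is added for 15 min at room temperature and luciferase measured over 15 sec. Cells were seeded at 1,000/well and pre-cultured 4 h.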
Pf growth 48h = Primary qHTS for delayed death inhibitors of the malarial parasite plastid, 48 hour incubation; AID 504832, 2011; actives 5.9% (n = 310,000); Potency, µM (highest dose often 28.7 µM), inactives show at the highest dose activity change, negative = inhibition, most hits filed as inhibitors; P. falciparum luciferase growth in erythrocytes, 48 h
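First compound was added to culture medium, then infected red cells at 0.1% parasitemia and 2% hematocrit (final). After incubation at 37 C under 5% CO2, luciferase detection reagent was dispensed and light output recorded.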
AmpC no deterg = qHTS Inhibitors of AmpC Beta-Lactamase (assay without detergent); P00811; AmpC nitrocefin hydrolysis, absorbance 480 nm, 0.0001% Triton; Potency, µM (titrated, usually from 57.1 µM), for the others: at the highest dose activity change, negative = inhibition, hits mostly inhibitors; actives 0.52% (n = 330,000); AID 485341, 2010;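 also: plate controls were no compound for no effect and no enzyme for full effect; nearly all actives have a fitted effect of over 20% in size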
Target sequence (P00811 whole entry, looked up): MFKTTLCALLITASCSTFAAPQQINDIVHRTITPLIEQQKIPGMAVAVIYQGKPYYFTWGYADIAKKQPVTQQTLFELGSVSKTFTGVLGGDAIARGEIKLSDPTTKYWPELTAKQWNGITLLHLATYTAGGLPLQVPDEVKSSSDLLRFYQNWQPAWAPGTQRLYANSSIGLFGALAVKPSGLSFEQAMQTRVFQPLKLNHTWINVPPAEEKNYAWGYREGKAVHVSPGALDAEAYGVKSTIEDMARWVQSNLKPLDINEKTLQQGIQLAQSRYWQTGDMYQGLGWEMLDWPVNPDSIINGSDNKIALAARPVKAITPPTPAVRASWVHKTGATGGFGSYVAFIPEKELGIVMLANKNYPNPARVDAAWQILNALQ
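20 mM phosphate pH 7.0 + 0.01% (detergent screen) or 0.0001% Triton X-100; 5.3 nM AmpC reagent; cpd preinc 15 min RT; nitrocefin (800 uM stock) to start; A480 q20 s × 4 min; Activity was normalised to no-enzyme and no-compound control wells.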
AmpC detergent = qHTS Inhibitors of AmpC Beta-Lactamase (assay with detergent); actives 0.041% (n = 370,000); Potency, µM (top dose mostly 114 µM), inactives show at the highest dose activity change, negative = inhibition, hits mostly inhibitors; P00811; AmpC hydrolysis of nitrocefin, absorbance 480 nm, 0.01% Triton;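 also: 0% = no-compound wells and -100% = no-enzyme wells; nearly all actives have a fitted effect of over 25% in size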
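20 mM phosphate pH 7.0 + 0.01% (detergent screen) or 0.0001% Triton X-100; 5.3 nM AmpC reagent; cpd preinc 15 min RT; nitrocefin (800 uM stock) to start; A480 q20 s × 4 min; Activity was normalised to no-enzyme and no-compound control wells.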
* marks the source's active call; other numbers are inactive results; ? = inconclusive; / = not tested or not shown. Calls follow the shape of the dose curve; as a rule, active = well fitted curve in the direction sought with a large enough effect; inconclusive = small, poorly fitted or top-dose-only effect, or another doubt; inactive = no such curve, though single readings can be large; an effect the other way counts as inactive or inconclusive. Unless noted, % is scaled to controls: 0 for no effect and ±100 for the full control effect; potency is read from the fitted curve at half-maximal effect.

SMILES | AMA1-RON2 inh | Pf growth 96h | HCV inhibitor | Pf growth 48h | AmpC no deterg | AmpC detergent
Cc1cc(NC(=O)CCC(=O)N(c2ccc(F)cc2)C2(C(=O)NC3CCCCC3)CCCC2)no1 | 0% | 128% | -22% | ? | 97% | ?
Cc1cc(C)c2nc(Cl)c(CN(Cc3ccco3)C(=O)Nc3ccccc3C)cc2c1 | -5% | ? | ? | 12µM* | -36% | 4%
COC(=O)[C@@]12CCCCN1[C@H](c1ccc(-c3ccc(Cl)c(Cl)c3)cc1)[C@H]1C(=O)N(C)C(=O)[C@H]12 | 15% | / | 14% | / | -12% | /
O=C(CSc1ncc(CO)n1Cc1ccccc1)Nc1ccc(C(F)(F)F)cc1 | / | / | / | / | / | -1%
Cc1ccc(Cn2cnc3sc4c(c3c2=O)CCC4)c(C)c1 | 0% | 1.9µM* | ? | ? | -48% | 1%
CCc1ccc(CN(C(=O)c2cc(=O)c3ccc(C)cc3o2)C2CCS(=O)(=O)C2)cc1 (stereo unspecified) | / | / | / | / | / | 1%
CCn1cc(S(=O)(=O)c2ccccc2)c(=O)c2cc(F)c(N3CCN(c4ccccc4)CC3)cc21 | / | / | / | / | / | -6%
CCCCCC(O)(c1ccc(OCC)cc1)C(CN1CCOCC1)c1ccccc1 (stereo unspecified) | 3% | ? | -5% | 2.1µM* | 183% | -1%
Clc1ccc(C2[C@H]3CN(Cc4cccnc4)[C@H](c4ccccc4)C34CC2(c2ccccc2)C4)cn1 (stereo partly specified) | -2% | 8.3µM* | -17% | 10µM* | 17% | 3%
CN1CCN(C(=O)c2cc(Cl)cc(Cl)c2NC(=O)c2ccco2)CC1 | -3% | 33% | 5% | 12% | -24% | 1%
CCOC(=O)c1sc(NC(=O)CSc2nnc(Cc3ccccc3)o2)c(C(=O)OCC)c1C | 6% | ? | 6.3µM* | / | -5% | ?
Cc1nc(C)c(-c2ccc(SCC(=O)Nc3cccc(C)c3C)nn2)s1 | / | / | / | / | / | 2%
Cc1cccc(OC2CCN(Cc3nc(CC4CC4)no3)CC2)c1 | 0% | 4.7µM* | 5% | 9% | 91% | 4%
CCc1cccc(-n2c(=O)c3cccnc3n2CC(=O)Nc2ccc(OC)c(Cl)c2)c1 | / | / | / | / | / | 4%
N#CCN(N=Nc1ccccc1)c1ccccc1 | -13% | 0% | 13% | 10µM* | -16% | 4%
COC(=O)c1ccccc1NC(=O)C(C)NS(=O)(=O)c1ccc(OC)cc1 (stereo unspecified) | -7% | / | 5% | 1.3µM* | -5% | -1%
CC(=O)C1=C(c2ccc(Cl)cc2)N(C(C)=O)n2c(nnc2C2CCCCC2)S1 | / | / | / | / | / | -2%
C=CCn1c(C)cc(C(=O)CSc2nc3ccccc3o2)c1C | -16% | ? | 22µM* | -52% | -44% | ?
CCOc1ccc(C(=O)NCC(c2ccc(Cl)cc2)N2CCCCC2)cc1 (stereo unspecified) | / | / | / | / | / | 1%
CCN(CC)c1cc(C)c2cc(NC(=O)c3ccccc3OC)ccc2n1 | 28% | 9.3µM* | 10µM* | ? | 61% | -8%
Cc1ccc2[nH]c3c(N4CCOCC4)ncnc3c2c1 | 11% | ? | ? | ? | -17% | 1%
CCC1=C(c2ccc(C)cc2)S(=O)(=O)N=C1N1CCC(C(=O)NCc2ccc(N(C)C)cc2)CC1 | / | / | / | / | / | -3%
Cc1nc2c3ccccc3nc(NNC(=O)CCC(=O)NC(C)C)n2n1 | 23% | 6.6µM* | 25% | 32% | -11% | 0%
CC(C)NC(=O)CSc1nnc(CNC(=O)OC(C)(C)C)n1C | -10% | 40% | 12% | 1.9µM* | -9% | 1%
Cc1ccc(C)c(N2CCN(S(=O)(=O)c3cc(C(=O)Nc4ccccc4C(F)(F)F)ccc3F)CC2)c1 | / | / | / | / | / | -3%
SMILES | AMA1-RON2 inh | Pf growth 96h | HCV inhibitor | Pf growth 48h | AmpC no deterg | AmpC detergent
Cc1cc2cc(C(c3nnnn3C(C)(C)C)N(Cc3ccco3)CC3CCCO3)c(=O)[nH]c2cc1C (stereo unspecified) | 5% | ? | -24% | ? | 9% | -16%
CCN(CC)C(=O)c1oc2ccc(S(=O)(=O)N3CC(C)CC(C)C3)cc2c1C (stereo unspecified) | -5% | 45% | 3.5µM* | ? | 144% | 1%
COc1cccc(OC)c1C(=O)Nc1ccc(S(=O)(=O)N2CCCCC2)cc1 | 12% | 3.3µM* | -18% | -17% | 9% | ?
CS(=O)(=O)N(CC(=O)Nc1ccccc1C(=O)N1CCOCC1)c1ccc(F)c(Cl)c1 | -3% | 30% | 26% | 8% | 29% | 1%
CCCCc1ccc(NC(=O)CSc2nc(=O)[nH]c3c2CCCC3)cc1 | / | / | / | / | / | 4%
CNC[C@H](O)c1ccc(O)c(O)c1 | ? | -15% | 12% | -4% | -26% | -1%
Cc1ccc(Cc2c(C)nn(-c3nc(C)c(C(=O)N4CCCCC4C)s3)c2C)cc1 (stereo unspecified) | / | / | / | / | / | 4%
COc1cccc(C(=O)NCCc2csc3nc(-c4ccccc4F)nn23)c1OC | / | / | / | / | / | 9%
CCC(C(=O)NCCCN(CC)CC)n1ncn2c(cc3occc32)c1=O (stereo unspecified) | / | / | / | / | / | 24%
CCCCN1CCCCC1C(=O)Nc1c(C)cccc1C (stereo unspecified) | -5% | 1% | -18% | -2% | -12% | -8%
CCOC(=O)c1nc2nc(-c3cccs3)cc(C(F)(F)F)n2n1 | 3% | 8.3µM* | ? | 23% | -15% | ?
COCCc1nn2c(=O)cc(COC(=O)COc3ccccc3C)nc2s1 | / | / | / | / | / | 20%
COc1ccc2oc(C(=O)Nc3ccc(S(=O)(=O)N(C)C4CCN(C)CC4)cc3)c(C)c2c1 | -12% | ? | 11µM* | 5.9µM* | 236% | 2%
CCN1C(=O)C(Cc2nc3ccccc3c(=O)n2-c2ccccc2)c2cc(Br)ccc21 (stereo unspecified) | / | / | / | / | / | -4%
COC(=O)C1=C(C)N=C2SC(C#N)=C(N)N2C1c1cc(OC)c(OC)c(OC)c1 (stereo unspecified) | -3% | ? | 8% | ? | -12% | -3%
O=C(N/N=C/C1CC=CCC1)c1ccc(Cl)cc1O (stereo unspecified) | 23% | 2.3µM* | -4% | 1% | -19% | 6%
CCOc1nc(NC(=O)NS(=O)(=O)Oc2cccc(F)c2)nc(-c2ccccc2)n1 | / | / | / | / | / | 1%
Cc1c(N=C2NN=C(c3c[nH]c4ccccc34)CS2)c(=O)n(-c2ccccc2)n1C | 94% | ? | 7% | 4.1µM* | -1% | 2%
Cc1ccccc1OC1C(=O)N(Cc2ccc3c(c2)OCO3)C1c1sccc1C (stereo unspecified) | -6% | 13µM* | ? | ? | -24% | -12%
CCOC(=O)c1c(CSc2ccc(CC)cc2)oc2ccc(O)c(CN(C)C)c12 | -15% | 11% | 4µM* | 2.3µM* | 109% | -1%
O=C(N/N=C/c1ccccn1)c1ccc(Cl)cc1 | 97% | 14% | 7% | 15µM* | -11% | ?
